HP1b binding inh: HP1-beta chromodomain-methylated histone interaction inhibition. P83916. Potency, µM (series often up to 114 µM), usual class: inhibitors. 0.56% of 390,000 active. AID 540317. AlphaScreen HP1-beta / biotin-H3K9me3 peptide binding; note: nearly all actives have a fitted effect of over 70% in size
Target sequence (P83916 whole entry, looked up): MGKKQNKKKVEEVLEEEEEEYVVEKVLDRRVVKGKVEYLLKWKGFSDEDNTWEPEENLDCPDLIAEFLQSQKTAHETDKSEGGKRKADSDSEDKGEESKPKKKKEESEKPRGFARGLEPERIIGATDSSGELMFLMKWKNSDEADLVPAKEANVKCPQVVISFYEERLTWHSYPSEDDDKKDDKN
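AlphaScreen: HP1-beta (50 nM) preformed 30 min with biotin-H3(1-18)K9me3 peptide (50 nM) in PBS pH 7.4, 0.01% Tween-20. Compound added for 30 min at RT, then streptavidin donor/nickel chelate acceptor beads (10 ug/mL) for 30 min.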
G9a inh: inhibitors of human histone lysine methyltransferase G9a; Potency, µM (series often up to 102 µM), most hits filed as inhibitors; G9a H3K9 monomethylation, AlphaScreen, 2 h; 8.8% of 350,000 active; Q96KQ7; AID 504332; note: nearly all actives have a fitted effect of over 75% in size
Target sequence (Q96KQ7 913-1193 limits assumed): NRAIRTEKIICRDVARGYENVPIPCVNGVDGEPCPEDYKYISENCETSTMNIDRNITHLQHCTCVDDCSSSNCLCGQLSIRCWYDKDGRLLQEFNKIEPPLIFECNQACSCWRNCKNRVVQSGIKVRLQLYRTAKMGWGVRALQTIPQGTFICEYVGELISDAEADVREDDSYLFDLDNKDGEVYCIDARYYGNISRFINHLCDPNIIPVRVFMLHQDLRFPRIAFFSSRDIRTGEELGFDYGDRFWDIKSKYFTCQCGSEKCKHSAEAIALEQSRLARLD
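Methyltransferase reactions run at room temperature for 2 h (20 nM enzyme, 500 nM biotin-H3K9 peptide, 20 uM SAM) after a 15 min compound preincubation; product detected by AlphaScreen beads and anti-H3K9me1 antibody.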
JMJD2A Tudor inh: inhibitors of human JMJD2A Tudor domain; Potency, µM (highest dose often 114 µM), most hits filed as inhibitors; 4.4% of 390,000 active; AlphaScreen JMJD2A-Tudor / H3K4me3 peptide binding; AID 504339; note: nearly all actives have a fitted effect of over 50% in size
L3MBTL1 inh: inhibitors of human L3MBTL1 | Q9Y468 | AlphaScreen L3MBTL1–H3K9me1 peptide binding | Potency, µM (highest dose often 57.1 µM), usual class: inhibitors | 0.66% of 230,000 active; note: nearly all actives have a fitted effect of over 60% in size
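Displacement of a biotinylated histone H3(1-15) peptide monomethylated at Lys9 (75 nM) from L3MBTL1 (50 nM) was measured by AlphaScreen after a 30 min room-temperature compound incubation; cefsulodin titration served as intraplate control.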
BAZ2B block: blocks human BAZ2B | Q9UIF8 | 4.4% of 360,000 active | AlphaScreen BAZ2B-H3K14Ac peptide displacement | Potency, µM (highest dose often 114 µM), hits mostly inhibitors | AID 504333; note: nearly all actives have a fitted effect of over 60% in size
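AlphaScreen displacement: compounds (up to 110uM) incubated 30 min at room temperature with a preformed 50 nM BAZ2B/50 nM biotinylated H3K14Ac peptide complex in PBS pH 7.4 with Tween-20. Donor and acceptor beads at 10 ug/mL final added, 20 min light-protected before reading.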
Large screens that a line does not name were inactive. Only some compounds are listed: those with a hit (about 11% of all), similar ones and a draw of the others. Calls come from the whole dose curve; as a rule, active = well fitted inhibition curve with a large enough effect; inconclusive = small, poorly fitted or top-dose-only effect; inactive = no such curve, though single readings can be large or run the other way.

COc1ccc(/C=C/C(=O)NC(=S)NNC(=O)c2ccco2)cc1OC	G9a inh 35µM (no result: L3MBTL1 inh)
Cc1ccc2c(c1)N(C(=O)N1CCC(C(=O)NCCC3=CCCCC3)CC1)CC(C)O2 (centres undefined)	none (no result: L3MBTL1 inh)
CCc1ccc2ncc3c(-c4ccc(F)cc4)nn(CC(=O)NC4CCCCC4)c3c2c1	none (no result: L3MBTL1 inh)
C#CCOCCOCCOCCNc1nc(N2CCN(C(=O)[C@H]([C@@H](C)CC)n3cc([C@@H](N)CO)nn3)CC2)nc(N2CCN(C(=O)[C@H](Cc3ccc(O)cc3)n3cc([C@@H](N)C(C)CC)nn3)CC2)n1 (some centres undefined)	G9a inh inconclusive, JMJD2A Tudor inh 35µM, L3MBTL1 inh inconclusive, BAZ2B block 35µM
COc1cc(/C=C2\SC(=S)N(C(C(=O)O)c3ccccc3)C2=O)ccc1O (centres undefined)	HP1b binding inh inconclusive, G9a inh 8.9µM, BAZ2B block inconclusive
COc1cccc2oc3ccc(C#Cc4ccccn4)cc3c(=O)c12	G9a inh 50µM
CCCc1nc2c(sc3nc4c(cc32)COC(C)(C)C4)c(=O)o1	G9a inh 22.4µM, BAZ2B block inconclusive
CCOC(=O)c1ccc(S(=O)(=O)NCC(c2ccc(N(C)C)cc2)c2c[nH]c3ccccc23)cc1 (centres undefined)	HP1b binding inh 32µM, G9a inh inconclusive, JMJD2A Tudor inh 11µM, L3MBTL1 inh inconclusive, BAZ2B block 10µM
O=C(COC(=O)CNC(=O)C1CCCCC1)NC1CCCC1	none (no result: G9a inh, L3MBTL1 inh, BAZ2B block)
Cc1ccc(Cn2c(CCNc3nc(-c4ccc(Cl)c([N+](=O)[O-])c4)cs3)nc3cc(C(=O)NCCCO)ccc32)cc1	JMJD2A Tudor inh 35µM (no result: G9a inh, L3MBTL1 inh, BAZ2B block)
C#CCOCCOCCOCCNc1nc(N2CCN(C(=O)CCCCCCCCCCNC(=O)[C@H](CCCCN)n3cc(CCCC(=O)O)nn3)CC2)nc(N2CCN(C(=O)CCCCCCCCCCNC(=O)[C@H](CCCCN)n3cc(CCCC(=O)O)nn3)CC2)n1	JMJD2A Tudor inh inconclusive
O=c1c2ccccc2ncn1CCCOc1ccccc1[N+](=O)[O-]	none
CCCSc1ncc(Cl)c(C(=O)Nc2nc3ccc(C)cc3s2)n1	none (no result: L3MBTL1 inh)
NS(=O)(=O)c1ccc(NC(=O)CN2CCCc3ccccc32)cc1	G9a inh 28µM (no result: L3MBTL1 inh)
CC(=O)c1ccc(NC(=O)CSc2nnc3ccc(-c4ccc(Cl)cc4)nn23)cc1	none (no result: L3MBTL1 inh)
c1ccc(C[n+]2cccc(-c3ccccc3)c2)cc1	none
COc1cc(OC)c(NS(=O)(=O)c2c(C(=O)N3CCC(C)CC3)c(C)n(C)c2C)cc1Cl	none (no result: L3MBTL1 inh)
Cc1n[nH]c(=O)c2c(NC(=O)CSc3ccc(Br)cc3)oc(C)c12	G9a inh inconclusive
Cc1ccc(NS(=O)(=O)c2ccc3ccccc3c2)cc1C	none (no result: HP1b binding inh, G9a inh, L3MBTL1 inh, BAZ2B block)
COc1cc(Cl)c(C)cc1NC(=O)CSc1cc(-c2ccccc2)nc(C)n1	none (no result: L3MBTL1 inh)
Cc1ccc(-n2nc3ccc(NC(=S)NC(=O)/C=C/c4ccco4)cc3n2)cc1	none
CCCCCc1cc(=O)oc2c(C(CCN3CCCC(C)C3)c3ccc(N(C)C)cc3)c(OC)cc(OC)c12 (centres undefined)	HP1b binding inh 25µM, JMJD2A Tudor inh 25µM, BAZ2B block 11µM (no result: L3MBTL1 inh)
Cc1ccc2nc3c(nc2c1C)C(O)=C3O	HP1b binding inh inconclusive, G9a inh 13µM (no result: L3MBTL1 inh)
CCCNC(=O)Cn1nc(-c2ccc(C)c(C)c2)c2cnc3ccc(OC)cc3c21	none (no result: L3MBTL1 inh)
Cc1ccc(-n2c(-c3ccco3)nc3c(cnn3-c3ccc(C)cc3)c2=O)cc1	none (no result: L3MBTL1 inh)
CCCCn1c(-c2ccc(S(=O)(=O)N3CCOCC3)cc2)csc1=Nc1ccccc1	HP1b binding inh inconclusive, G9a inh 5.6µM, JMJD2A Tudor inh inconclusive, BAZ2B block inconclusive (no result: L3MBTL1 inh)
O=S(=O)(c1ccc(NC(=S)Nc2ccccc2)cc1)N1CCOCC1	G9a inh 79µM
NS(=O)(=O)c1ccc(NC(=O)CN2CCc3ccccc32)cc1	none (no result: G9a inh, L3MBTL1 inh)
O=C(c1ccco1)N1CCC2(CC1)CN(c1ccccc1)C2	none (no result: HP1b binding inh, JMJD2A Tudor inh, L3MBTL1 inh, BAZ2B block)
CC(C)c1ccc(S(=O)(=O)N2CCN(C(=O)[C@@H]3CCCN3C(=O)c3cccs3)CC2)cc1	G9a inh 45µM
COc1ccc(N2CCN(C(=O)CCNS(=O)(=O)c3cccs3)CC2)cc1	G9a inh 25µM (no result: L3MBTL1 inh)
CC(Sc1ccccc1)C(=O)Nc1ccc(N2CCOCC2)cc1 (centres undefined)	none (no result: L3MBTL1 inh)

Source: PubChem BioAssay (National Center for Advancing Translational Sciences (NCATS))
